Laboratory results reported in PubChem BioAssay (NCI).
This is part of a sample that, as a whole, favours compounds with a hit. Of some 83,000 tested, about 20% had one in any assay.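 Results are percent growth after 48 hours of single-concentration exposure. 100 means growth as in untreated cells, lower positive values show inhibition; negative values down to -100 show cell death.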 Values without a mark were called inactive. The source made the active and inactive calls. The calls were made as follows: active = growth percent below 10; inactive = the rest.

tested on: NCI-H23 lung; assay: NCI-60 one-dose screen, 48 h (100 = growth as untreated, 0 = no growth, -100 = all killed); conditions: 10 µM unless noted

Row | SMILES | growth
1 | CC(C)=CCC[C@H](C(=O)O)[C@@H]1CC[C@]2(C)C3=C(CC[C@@]12C)[C@@]1(C)CC[C@H](O)C(C)(C)[C@@H]1CC3 | 106%
2 | C=CC[PH+](c1ccccc1)c1ccccc1.C=CC[PH+](c1ccccc1)c1ccccc1.[Cl][Pt][Cl] | 58.8%
3 | CN1CCC(O)(c2ccc(F)cc2)C(C(=O)c2ccc(F)cc2)C1 (centres undefined) | 99.3%
4 | COc1ccc2c(c1)c(-c1nc(-c3c[nH]c4ncccc34)cs1)cn2CCN1CCOCC1 | 57.3%
5 | COC(=O)[C@@H](C)C[C@H](Cc1ccccc1)NC(=O)c1csc([C@@H](C[C@H](C(C)C)N(C)C(=O)[C@@H](NC(=O)[C@H]2CCCCN2C)C(C(F)(F)F)C(F)(F)F)OC(C)=O)n1 | 44.8%
6 | CN1CC(=O)N(O)C1(C)c1cccnc1 (centres undefined) | 104%
7 | COc1cc(/C=C/[N+](=O)[O-])cc(OC)c1 | -47.3% (active)
8 | CC12CCC3C(CCC4Cc5[nH]c6ccccc6c5CC43C)C1CCC2O (centres undefined) | 49.3%
9 | COC(=O)C12CC(NC(=O)c3csc([C@@H](C[C@H](C(C)C)N(C)C(=O)[C@@H](NC(=O)[C@H]4CCCCN4C)C(C)C)OC(C)=O)n3)(C1)C2 | 23.9%
10 | CC1CN1CCCCN1CC1C (centres undefined) | 109%
11 | CC(=O)O[C@H](C[C@H](C(C)C)N(C)C(=O)[C@@H](NC(=O)[C@H]1CCCCN1C)C(C)C)c1nc(C(=O)NC2CCC(C(=O)O)CC2)cs1 (some centres undefined) | 64.8%
12 | CC[C@H](C)[C@@H]([C@@H](CC(=O)N1CCC[C@H]1[C@H](OC)[C@@H](C)C(=O)N[C@H](C)[C@@H](O)c1ccccc1)OC)N(C)C(=O)[C@@H](NC(=O)[C@@H](NC)C(C)C)C(C)C | 27.9%
13 | CCNc1nc(Cl)nc(NCC)n1 | 111%
14 | CCOP(=O)(NC[C@H]1O[C@](O)(CO)[C@@H](O)[C@@H]1O)OCC | 97.4%
15 | CCCc1cc(O)c2c3c(c(=O)oc2c1)CN(C)CC3 | 54.5%
16 | CCCCN1CCCC[C@@H]1C(=O)N[C@H](C(=O)N(C)[C@H](CCc1nc(C(=O)N[C@@H](Cc2ccccc2)C[C@H](C)C(=O)OC)cs1)C(C)C)[C@@H](C)CC | 62.6%
17 | O=C([O][Hg][CH2]C1COCC([CH2][Hg][O]C(=O)c2ccccc2)O1)c1ccccc1 (centres undefined) | 90.2%
18 | CN[C@]1(c2ccccc2Cl)CCCC[C@H]1NCCCN1CCN(C)CC1 | 109%
19 | Cn1cc(-c2csc(-c3cn(CCN4CCOCC4)c4ccc(F)cc34)n2)c2cccnc21 | 22.5%
20 | CC(C)CCC1(CCCl)C(=O)NC(=O)NC1=O | 99.6%
21 | O=C(CCCC1CCCCC1)OCC(Cl)(Cl)Cl | 94.3%
22 | COC(=O)CC12CC(NC(=O)c3csc([C@@H](C[C@H](C(C)C)N(C)C(=O)[C@@H](NC(=O)[C@H]4CCCCN4C)C(C)C)OC(C)=O)n3)(C1)C2 | 21.3%
23 | C#Cc1ccc2c(c1)C(c1ccccc1)=NCC(=O)N2C | 63.3%
24 | COc1cccc2c1c(C(=O)C(=O)Nc1ccn[nH]1)cn2Cc1ccc(F)cc1 | 96.4%
25 | Clc1cccc(Cl)c1Cl | 102%
26 | O=c1[nH]cc(N(CCCl)CCCl)c(=O)[nH]1 | 54.2%
27 | CC(C)(N)Cc1ccccc1 | 113%

tested on: NCI-H226 lung; assay: as above; conditions: 10 µM unless noted

Row | SMILES | growth
28 | CC[C@H](C)[C@H](NC(=O)c1ccccn1)C(=O)N(C)[C@H](C[C@@H](OC(C)=O)c1nc(C(=O)N[C@@H](Cc2ccccc2)C[C@H](C)C(=O)OC)cs1)C(C)C | 25.4%
29 | O=[N+]([O-])c1cnc[nH]1 | 105%
30 | CC(=O)O[C@H]1CC[C@]2(C)[C@H]3CC[C@]4(C)[C@@H](OC(C)=O)CC[C@H]4[C@@H]3[C@@H](C)[C@]2(O)C1 | 104%
31 | CCN(CC)CCOC(=O)C(OC(C)C)(c1ccccc1)c1ccccc1 | 100%
32 | O=C1NC(=O)C(=Cc2cccn2CCCCCn2c3ccccc3c(=O)c3ccccc32)C(=O)N1 | 99.1%
33 | COc1ccc(Nc2ccc([N+](=O)[O-])cc2[N+](=O)[O-])cc1CN(CCCl)CCCl | 39.7%
34 | CCCC[C@H](NC(=O)[C@H]1CCCCN1C)C(=O)N(C)[C@H](C[C@@H](OC(C)=O)c1nc(C(=O)N[C@@H](Cc2ccccc2)C[C@H](C)C(=O)OCC)cs1)C(C)C | 32.8%
35 | Nc1c(F)cc(-c2nc3cc(F)ccc3[se]2)cc1F | -11.3% (active)
36 | COC(=O)[C@H](Cc1ccccc1)NC(=O)c1csc([C@@H](C[C@H](C(C)C)N(C)C(=O)[C@@H](NC(=O)[C@H]2CCCCN2C)C2CC2)OC(C)=O)n1 | 27.7%
37 | COC(=O)[C@@H](C)C[C@H](Cc1ccccc1)NC(=O)c1nc([C@@H](C[C@H](C(C)C)N(C)C(=O)[C@@H](NC(=O)[C@H]2CC(=O)CCN2C)C(C)C)OC(C)=O)sc1C(C)C | -25.2% (active)
38 | CC(C)=CCC[C@H](C(=O)O)[C@@H]1CC[C@]2(C)C3=C(CC[C@@]12C)[C@@]1(C)CC[C@H](O)C(C)(C)[C@@H]1CC3 | 109%
39 | C=CC[PH+](c1ccccc1)c1ccccc1.C=CC[PH+](c1ccccc1)c1ccccc1.[Cl][Pt][Cl] | 73.9%
40 | CN1CCC(O)(c2ccc(F)cc2)C(C(=O)c2ccc(F)cc2)C1 (centres undefined) | 108%
41 | COc1ccc2c(c1)c(-c1nc(-c3c[nH]c4ncccc34)cs1)cn2CCN1CCOCC1 | 49.7%
42 | COC(=O)[C@@H](C)C[C@H](Cc1ccccc1)NC(=O)c1csc([C@@H](C[C@H](C(C)C)N(C)C(=O)[C@@H](NC(=O)[C@H]2CCCCN2C)C(C(F)(F)F)C(F)(F)F)OC(C)=O)n1 | 56.7%
43 | CN1CC(=O)N(O)C1(C)c1cccnc1 (centres undefined) | 94.7%
44 | COc1cc(/C=C/[N+](=O)[O-])cc(OC)c1 | -31.2% (active)
45 | CC12CCC3C(CCC4Cc5[nH]c6ccccc6c5CC43C)C1CCC2O (centres undefined) | 41.3%
46 | COC(=O)C12CC(NC(=O)c3csc([C@@H](C[C@H](C(C)C)N(C)C(=O)[C@@H](NC(=O)[C@H]4CCCCN4C)C(C)C)OC(C)=O)n3)(C1)C2 | 10.6%

Row | SMILES | growth
47 | CC1CN1CCCCN1CC1C (centres undefined) | 106%
48 | CC(=O)O[C@H](C[C@H](C(C)C)N(C)C(=O)[C@@H](NC(=O)[C@H]1CCCCN1C)C(C)C)c1nc(C(=O)NC2CCC(C(=O)O)CC2)cs1 (some centres undefined) | 90.6%
49 | CC[C@H](C)[C@@H]([C@@H](CC(=O)N1CCC[C@H]1[C@H](OC)[C@@H](C)C(=O)N[C@H](C)[C@@H](O)c1ccccc1)OC)N(C)C(=O)[C@@H](NC(=O)[C@@H](NC)C(C)C)C(C)C | 66.9%
50 | CCNc1nc(Cl)nc(NCC)n1 | 90.4%
51 | CCOP(=O)(NC[C@H]1O[C@](O)(CO)[C@@H](O)[C@@H]1O)OCC | 75.9%
52 | CCCc1cc(O)c2c3c(c(=O)oc2c1)CN(C)CC3 | 38.9%
53 | CCCCN1CCCC[C@@H]1C(=O)N[C@H](C(=O)N(C)[C@H](CCc1nc(C(=O)N[C@@H](Cc2ccccc2)C[C@H](C)C(=O)OC)cs1)C(C)C)[C@@H](C)CC | 84%
54 | O=C([O][Hg][CH2]C1COCC([CH2][Hg][O]C(=O)c2ccccc2)O1)c1ccccc1 (centres undefined) | 106%
55 | CN[C@]1(c2ccccc2Cl)CCCC[C@H]1NCCCN1CCN(C)CC1 | 94.5%
56 | Cn1cc(-c2csc(-c3cn(CCN4CCOCC4)c4ccc(F)cc34)n2)c2cccnc21 | 16.6%
57 | CC(C)CCC1(CCCl)C(=O)NC(=O)NC1=O | 96.6%
58 | O=C(CCCC1CCCCC1)OCC(Cl)(Cl)Cl | 99%
59 | COC(=O)CC12CC(NC(=O)c3csc([C@@H](C[C@H](C(C)C)N(C)C(=O)[C@@H](NC(=O)[C@H]4CCCCN4C)C(C)C)OC(C)=O)n3)(C1)C2 | 23.1%
60 | C#Cc1ccc2c(c1)C(c1ccccc1)=NCC(=O)N2C | 69%
61 | COc1cccc2c1c(C(=O)C(=O)Nc1ccn[nH]1)cn2Cc1ccc(F)cc1 | 76.4%
62 | Clc1cccc(Cl)c1Cl | 101%
63 | O=c1[nH]cc(N(CCCl)CCCl)c(=O)[nH]1 | 76.5%
64 | CC(C)(N)Cc1ccccc1 | 107%
